TRPML1 agonist: agonists of human TRPML1 channel; Q9GZU1; TRPML1-expressing cells, Ca2+ dye fluorescence, FDSS; activation, % (test concentration not listed); 410,000 compounds, 0.12% hits; AID 624414; in the data active = activation above about 50%; inconclusive = mostly about 30% to 49%; also: 0% is about no effect
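Cells: TRPML1-DL, 1X Tet inducer, ~16 h at 37 degrees C/5% CO2. Dye: ABD Ca8 no-wash + quencher, 45-90 min RT. Read: 10 s baseline, compound add, 110 s agonist phase; 54-4 EC80 (4uM final), 110 s antagonist phase.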
TRPML1 blocker: inhibitors of human TRPML1 channel; Q9GZU1; TRPML1-inducible cells, Ca2+ dye fluorescence, FDSS; active compounds read low; inhibition of EC80 agonist-evoked calcium signal; activity change, negative = inhibition, % (no concentration beside the values); 390,000 compounds, 0.02% hits; AID 624415; in the data active = activity change below about -50%; inconclusive = between about -30% and that limit;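 also: stimulus is agonist 54-4 at its EC80 concentration; % is scaled to controls: 0 for no effect and ±100 for the full control effect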
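Calcium fluorescence in TRPML1-DL cells induced overnight with Tet: a 110 s read after compound pin addition, then a 110 s antagonist read after challenge with 54-4 at 4 uM final (EC80).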
BRCA1 expr up: increases BRCA1 expression | MCF7-BRCA1-FFLuc reporter, luminescence, 48 h; response scale: scaled: vehicle 0%, 10 µM genistein 100% | 380,000 compounds, 1.1% hits | Potency, µM (highest dose often 46.1 µM), inactives show at the top dose activation, usual class: activators; also: potency is read from the fitted curve at half-maximal effect; nearly all actives have a fitted effect of over 80% in size
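Luminescence from a BRCA1-driven firefly luciferase in MCF7 cells was the read-out, taken 15 min after substrate addition following 48 h compound exposure at 37 °C. Data were normalized to a 10 microM genistein control and DMSO vehicle.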
PKM2 act: PKM2 (human) enzyme activation. P14618. purified PKM2, Kinase-Glo ATP luminescence, activation; response scale: 0% is enzyme alone, no compound. Potency, µM (highest dose often 57.5 µM), without a hit: top-dose activation, actives largely listed as activators. 260,000 compounds, 0.34% hits. AID 1631; also: potency is read from the fitted curve at half-maximal effect; % is scaled to controls: 0 for no effect and ±100 for the full control effect; nearly all actives have a fitted effect of over 55% in size
Target sequence (P14618 whole entry, looked up): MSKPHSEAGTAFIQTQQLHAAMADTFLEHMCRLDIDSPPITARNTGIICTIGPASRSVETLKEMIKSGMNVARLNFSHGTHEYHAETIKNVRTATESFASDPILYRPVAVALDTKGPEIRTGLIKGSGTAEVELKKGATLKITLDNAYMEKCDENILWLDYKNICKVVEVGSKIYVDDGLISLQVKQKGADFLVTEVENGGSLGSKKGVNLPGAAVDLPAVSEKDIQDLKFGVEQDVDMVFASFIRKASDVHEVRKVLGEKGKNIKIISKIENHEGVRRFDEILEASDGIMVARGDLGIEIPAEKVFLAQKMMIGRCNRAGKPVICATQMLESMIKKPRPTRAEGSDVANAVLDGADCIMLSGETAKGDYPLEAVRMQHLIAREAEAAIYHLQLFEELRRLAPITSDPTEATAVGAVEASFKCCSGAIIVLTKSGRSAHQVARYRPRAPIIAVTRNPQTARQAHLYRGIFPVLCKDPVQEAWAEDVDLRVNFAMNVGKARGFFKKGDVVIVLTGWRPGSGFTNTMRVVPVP
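Kinase-Glo luminescence reports ATP generated from ADP (0.1 mM) and PEP (0.5 mM) by purified hPK-M2 after 1 h at room temperature, pH 7.2 imidazole buffer; intermediate enzyme activity allows detecting inhibitors and activators.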
IL2 activator: activators of IL-2; AID 652025; activation, % (series mostly up to about 46 µM); 360,000 compounds, 0.065% hits; IL-2 activation reporter assay, cell-based qHTS; stimulated with anti-CD3/CD4/CD28 beads; in transgenic mouse T cells; in the data active = activation above about 50%; inconclusive = mostly about 30% to 49%; also: 0% is about no effect
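Quantitative HTS in unstimulated transgenic mouse T cells, with memory T cells as non-tolerant control and PMA/ionomycin as tolerance-bypass control. Compound pretreatment lasted 60 minutes before 18 h bead stimulation; EGFP/DsRed fluorescence read.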
TSG101-PTAP inh: blocks PTAP/TSG101 interaction to inhibit HIV-1 budding | Q99816 | Fluorescence polarization, FITC-PTAP peptide / Tsg101 binding | Potency, µM (highest dose often 115 µM), for inactives: at the top dose activity change, negative = inhibition, usual class: inhibitors | 340,000 tested, under 10 active | AID 493005; active = well fitted inhibition curve with a large enough effect in the main read-out, with a control signal flat, not every such curve was filed as active; inconclusive = small, poorly fitted or top-dose-only effect, or effect the other way, or a change in a side signal; inactive = no such curve, though single readings can be large or run the other way; also: potency is read from the fitted curve at half-maximal effect; % of control where 0% means no effect
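Steps: Tsg101 binding domain dispensed (10 uM final), compounds pinned in DMSO, FITC-labeled PTAP-motif peptide added (50 nM final); after 20 min binding at room temperature, polarization measured.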
Active calls of the source: *; ? = inconclusive; . = not tested or not shown; [ ] = another dose, or the depositor's remark. Shown are actives, neighbours in structure and some others; about 1.3% of the full set was active somewhere. Unless noted, calls follow the shape of the dose curve; as a rule, active = well fitted activation curve with a large enough effect; inconclusive = small, poorly fitted or top-dose-only effect; inactive = no such curve, though single readings can be large or run the other way.

SMILES	TRPML1 agonist	TRPML1 blocker	BRCA1 expr up	PKM2 act	IL2 activator	TSG101-PTAP inh
Oc1ccc(Br)cc1C1C=C(c2ccc3c(c2)OCO3)NC(c2c(F)cccc2Cl)N1 (stereo not given)	1.7	-8.8	-27.8%	.	.	.
COc1ccc(C(=O)COc2ccc(F)cc2)c(O)c1	-0.3	2.2	11.2µM*	2.7%	-1.5	0.5%
CCOC(=O)c1cccc(NC(=O)c2oc3c(c2C)-c2nn(CC)cc2CC3)c1	3.2	-25.9	.	.	.	.
CCc1nc(SCc2ccc(Cl)cc2)n[nH]1	3.1	-10.5	?	0.6%	4.2	-3.0%
Cc1ccc(Cn2nc(C)cc2C(=O)Nc2ccccc2Cl)cc1	3.0	19.3	3.98µM*	.	-0.8	-1.6%
COCOCCn1cc(CN2CCS(=O)(=O)N(Cc3ccc(-c4ccc(Cl)c(Cl)c4)cc3)C(C)C2=O)nn1 (stereo not given)	5.6	0.6	-68.0%	.	-2.2	.
COc1ccc(Oc2nccc(-c3ccccc3)c2C#N)cc1	1.1	64.5	5.01µM*	3.1%	0.4	1.4%
Cc1cccc(/C=N/N2CCN(c3ccccc3)CC2)c1	1.4	-10.6	?	-9.4%	-0.3	-0.8%
CSc1ccccc1OCc1cc(C(=O)NCc2cccc(C)n2)no1	-1.1	-0.7	6.31µM*	.	1.3	-7.1%
COC(=O)Cn1c(C)nc2c(sc3nc(C)cc(C)c32)c1=O	-0.5	5.7	6.31µM*	0.2%	0.4	-4.3%
COc1ccccc1OCc1cc(C(=O)N2CCN(C)C(c3ccccc3)C2)no1 (stereo not given)	-0.4	-4.1	10µM*	9.1%	0.4	0.3%
COc1ccc(NC(=O)CCCOc2cc(=O)n(C)c3ccccc23)c(OC)c1	-0.7	-11.8	.	.	.	.
Brc1ccc(/C=C/C=N/Nc2nc3ccccc3s2)cc1	-0.4	27.3	8.91µM*	7.9%	-3.4	.
Cc1ccc(CNC(=O)CSCc2cccc(F)c2)cc1	-0.4	-10.3	?	9.7%	-1.2	-0.6%
O=C(C[n+]1cccc(Br)c1)c1cccc([N+](=O)[O-])c1	-0.3	.	2.0%	.	.	.
Nc1nc(-c2ccc3c(c2)OCCO3)cs1	-0.2	-9.6	81.3%	2.5%	-0.4	-2.8%
Cc1cccnc1NC(=S)NC(=O)c1cccs1	0.0	7.4	59.0%	-13.8%	0.0	-10.2%
O=C(C[N+]1(CCc2ccccc2)CCOCC1)c1ccccc1	0.2	.	.	.	.	.
C=C1NN(Cc2ccccc2)C(=O)N1c1ccc(OC)cc1	-1.0	.	13.4%	.	.	.
CCc1ccc(CNC(=O)C2CCN(C(=O)c3ccc(-n4ccc5ccccc54)s3)CC2)cc1	1.2	7.5	.	.	.	.
COc1ccc(CCn2c(=N)c(S(=O)(=O)c3ccc(C)cc3)cc3c(=O)n4ccccc4nc32)cc1	0.0	5.9	-9.3%	.	60.7*	2.1%
C=C1CCN(C(CC(C)C)C(=O)NN2CCOCC2)S(=O)(=O)c2ccccc21 (stereo not given)	0.1	-7.0	.	.	.	.
O=C(c1ccc2c3n(nc2c1)-c1ccccc1CO3)N1CCCCC1	-0.4	-6.6	?	-29.3%	-0.4	.
O=C(Nc1nnc([C@@H]2C[C@H](O)[C@@H](CO)O2)s1)c1ccccc1Cl	-0.7	.	38.5%	.	0.6	.
COc1ccccc1OCc1cc(C(=O)N2CC3C[C@@H]4CC2C[C@H](C3)C4)no1	-1.0	-10.5	7.94µM*	.	-2.9	0.8%
SMILES	TRPML1 agonist	TRPML1 blocker	BRCA1 expr up	PKM2 act	IL2 activator	TSG101-PTAP inh
CCOC(=O)c1c(-c2ccc(C)o2)csc1NC(=O)CSc1nnc(C)s1	2.5	-8.3	-24.9%	12.6µM*	-1.6	-7.4%
CC(C)(C)c1nnc(NC(=O)COc2ccc3c(c2)OCO3)s1	1.6	1.4	2.51µM*	.	2.3	1.4%
Clc1ccc(OCCCN2CCCCC2)c(Br)c1	-0.5	0.1	10µM*	7.2%	-0.5	3.7%
NS(=O)(=O)c1ccc(CNc2ccc3ccccc3n2)cc1	-0.4	-8.2	8.91µM*	-2.9%	-2.0	-1.2%
Cc1cc(C)nc(CCNC(=O)c2cc(COc3c(F)cccc3F)on2)n1	-0.7	1.2	-1.3%	0.8%	0.7	-2.4%
Cc1nn2cc(-c3ccc(Cl)cc3)cnc2c1Cl	-0.9	8.1	3.16µM*	-2.8%	-0.2	1.3%
COc1ccc(OCC(=O)N2CCN(S(=O)(=O)c3ccccc3[N+](=O)[O-])CC2)cc1	2.2	9.5	-4.0%	7.94µM*	-0.4	-4.3%
Cc1ccccc1Nc1c(-c2c(F)cccc2Cl)nc2ccc(Br)cn12	0.3	-16.6	.	.	.	.
O=C(C(=O)N1CCCc2ccccc21)c1c[nH]c2ccccc12	1.0	-19.2	-64.6%	35.5µM*	-2.3	-0.5%
Cc1oc(-c2cccc(Cl)c2)nc1Cn1c(SCc2ccccc2F)nc2ccncc21	-0.8	26.1	0.0%	.	.	.
Cc1ccc(CNC(=O)COc2ccc(C)nc2[N+](=O)[O-])cc1	-0.5	13.4	-19.1%	-9.1%	-2.3	-0.1%
Brc1cccc(-c2nn(-c3ccccc3)c3c2cnc2cc4c(cc23)OCO4)c1	-0.6	2.6	10.6%	.	.	.
CC(C)CCNC(=O)c1ccc2c(c1)ncn2C1CCCC1	-0.5	24.5	7.08µM*	-4.8%	0.4	-5.9%
Cc1ccc(Cl)cc1NC(=O)C1CCN(C(=O)c2cnn(-c3ccccc3)c2-n2cccc2)CC1	0.5	-4.7	-24.1%	.	.	.
Oc1ccc2nnc3c(Br)cnn3c2c1	86.7*	0.0	4.6%	.	1.5	?
COc1ccc(-c2cc(C)no2)cc1S(=O)(=O)N1CCOc2ccccc21	0.1	-0.1	-38.8%	1.1%[0.46 µM]	-0.8	-1.7%
Brc1ccc(C2C=Cc3ccccc32)cc1 (stereo not given)	-0.4	.	8.6%	.	.	.
Cc1ccc(C(=O)NCCn2c(N)c(C#N)c3nc4ccccc4nc32)cc1	-1.4	-8.8	-23.7%	?	53.8*	-1.0%
O=C(Nc1ccc(NC(=O)c2cccs2)cc1)c1cccs1	-0.1	5.0	24.5%	-3.4%	0.9	-0.7%
COc1ccc(-c2nnn(Cc3ccccc3F)n2)cc1	0.8	-9.6	3.98µM*	-10.3%	1.1	-2.1%
COc1ccc(C2OC(=O)CC2C(=O)NCc2ccc(Cl)cc2)cc1OC (stereo not given)	-0.3	7.4	8.91µM*	1.4%	-1.2	0.3%
COc1ccc(-c2nc3cccc(C)n3c2Nc2ccc(C)cc2)cc1	-0.1	.	-1.0%	.	.	.
COc1ccccc1C(=O)NCCC(=O)NC1CCC(C)CC1 (stereo not given)	-1.6	7.5	8.91µM*	.	-0.3	-6.1%
